From PubChem
HCMV inh: human cytomegalovirus inhibition. HFF cells, HCMV-luciferase reporter, 72 h; stronger effect = lower value. activity change, negative = inhibition, % at 57.5 µM. 410,000 tested, 4.5% active. AID 1259415; in the data active = activity change below about -60%; inconclusive = no clear call, values can overlap the other calls; inactive = above about -39%
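Two compound doses tested in HFFs infected with HCMV-luciferase, MOI 1 PFU/cell, 72 h at 37C. Lysate luminescence read with OneGlo; data normalized against buffer-only and 10uM Salinomycin inhibitor controls.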
FMDV inh: foot and mouth disease virus antiviral activity; FMDV antiviral cell-based qHTS; Potency, µM (titrated, usually from 57.9 µM), without a hit: top-dose activity change, negative = inhibition, actives largely listed as inhibitors; 410,000 tested, 1.2% active; AID 1159524; calls by dose curve; tested in HEK293T cells; note: read-out not given here; potency is the fitted concentration of half-maximal effect; nearly all actives have a fitted effect of over 45% in size
VACV Venus inh: inhibitors of vaccinia virus (Venus reporter); Vaccinia virus Venus reporter expression, fluorescence; Potency, µM (doses to about 36.5 µM), for inactives: at the highest dose activity change, negative = inhibition, most hits filed as inhibitors; 330,000 tested, 0.46% active; AID 720580; calls by dose curve; tested in A549 cells; note: potency is the fitted concentration of half-maximal effect; nearly all actives have a fitted effect of over 30% in size
VACV mCherry inh: inhibitors of vaccinia virus infection (mCherry reporter signal); AID 720579; Potency, µM (doses to about 36.5 µM), for the others: at the top dose activity change, negative = inhibition, actives largely listed as inhibitors; 310,000 tested, 0.63% active; Vaccinia virus mCherry reporter infection, fluorescence; calls by dose curve; tested in A549 cells; note: potency is the fitted concentration of half-maximal effect; nearly all actives have a fitted effect of over 35% in size
LASV entry inh: Lassa virus entry inhibition. AID 540256. Potency, µM (highest dose often 37.9 µM), for the others: at the top dose activity change, negative = inhibition, most hits filed as inhibitors. 300,000 tested, 1.2% active. Lassa virus pseudotype entry inhibition, cell reporter; calls by dose curve; tested in HEK293 cells; note: potency is the fitted concentration of half-maximal effect; nearly all actives have a fitted effect of over 50% in size
MARV entry inh: inhibitors of Marburg virus binding or cell entry; Potency, µM (top dose mostly 37.8 µM), without a hit: at the top dose activity change, negative = inhibition, hits mostly inhibitors; 300,000 tested, 1.8% active; AID 540276; Marburg virus pseudotyped entry inhibition, cell reporter; calls by dose curve; tested in HEK293 cells; note: potency is the fitted concentration of half-maximal effect
Numbers without * were called inactive; ! = not confirmed by another sample; [ ] = remark or other dose. The list is not random: actives were taken first. Their share in the collection is about 6.5%. % is set by controls: 0 for no effect and ±100 for the full control effect.

How did CCCC1=Nc2cc(C(=O)NCCCN(CC)CC)ccc2Sc2ccccc21 do in these assays?
HCMV inh: -11; FMDV inh: -23%; VACV Venus inh: -12%; VACV mCherry inh: -12%; LASV entry inh: inconclusive; MARV entry inh: inconclusive

How did O=[N+]([O-])c1ccc2c(c1)C(=NO)c1cc(F)ccc1-2 do in these assays?
HCMV inh: -95*; FMDV inh: -20%; VACV Venus inh: -7%; VACV mCherry inh: inactive; LASV entry inh: -5%; MARV entry inh: -17%

How did CN(C)CCCN(C(=O)c1cc(-c2cccs2)nc2ccccc12)c1nc2c(F)cccc2s1 do in these assays?
HCMV inh: -8; FMDV inh: -17%; VACV Venus inh: -28%; VACV mCherry inh: inconclusive; LASV entry inh: inconclusive; MARV entry inh: 11µM*

What do the screens show for `C=CCC(CC=C)(CNC(=O)C(=O)Nc1ccc(Br)cc1)c1ccc(OC)c(OC)c1`?
HCMV inh: 14; FMDV inh: inconclusive; VACV Venus inh: -18%; VACV mCherry inh: inactive; LASV entry inh: -4%[46.1 µM]; MARV entry inh: -24%[46.1 µM]

How did O=C(COc1ccccc1)NCC(=O)N/N=C/c1cc(Br)ccc1OCc1ccccc1 do in these assays?
HCMV inh: 13; FMDV inh: 0%; VACV Venus inh: -11%; VACV mCherry inh: inactive; LASV entry inh: inconclusive; MARV entry inh: 8.9µM*

How did CC(=O)Nc1nc(C)c(-c2csc(Nc3ccc(O)cc3)n2)s1 do in these assays?
FMDV inh: -8%; LASV entry inh: inconclusive; MARV entry inh: 4.6µM*

How did C=Cc1ccc(Cn2c(=O)n(-c3ccc(C)cc3)c(=O)c3c2c2cc(OC)ccc2n3C)cc1 do in these assays?
HCMV inh: -14; FMDV inh: -7%; VACV Venus inh: -18%; VACV mCherry inh: -22%; LASV entry inh: inconclusive

Results for CCOc1ccccc1N(CC(=O)Nc1ccccc1F)S(=O)(=O)c1ccccc1 ?
HCMV inh: -104*; FMDV inh: 4%

What do the screens show for `O=C1NC(=O)N(Cc2ccccc2Cl)C(=O)/C1=C/c1cccs1`?
HCMV inh: -97*; FMDV inh: 22µM*; VACV Venus inh: inconclusive; VACV mCherry inh: -15%

Results for CCc1cc2c(nc1CC)CCN(CCC(C)=NO[C@@H](C)c1cn([C@H](CO)Cc3ccccc3)nn1)C2 ?
MARV entry inh: -27%[14.2 µM]

Results for COc1cc(NC(=O)CSc2nc3nc(C)c(Cc4ccc(C)cc4)c(C)n3n2)cc(OC)c1 ?
HCMV inh: 15; FMDV inh: inconclusive; VACV Venus inh: -4%; VACV mCherry inh: -18%; LASV entry inh: inconclusive

How did O=C(/C=C/c1ccco1)Nc1ccc(Oc2ccc(Cl)cc2)cc1 do in these assays?
HCMV inh: -68*; FMDV inh: inconclusive; VACV Venus inh: inconclusive; VACV mCherry inh: inconclusive; LASV entry inh: inconclusive; MARV entry inh: inconclusive

How did COc1cccc(C(NC(C)=O)c2ccc3cccnc3c2O)c1 (stereo unspecified) do in these assays?
HCMV inh: -99*; FMDV inh: -18%; VACV Venus inh: inconclusive; VACV mCherry inh: inconclusive; LASV entry inh: inconclusive; MARV entry inh: inconclusive

How did COc1ccccc1CNc1nc(Nc2ccc(C)cc2C)c2sccc2n1 do in these assays?
HCMV inh: -76*; FMDV inh: inconclusive; VACV Venus inh: -9%; VACV mCherry inh: -12%

How did CCOC(=O)N1CCN(S(=O)(=O)c2ccc(C(=O)NNc3nc4cc(C)cc(C)c4s3)cc2)CC1 do in these assays?
FMDV inh: inconclusive; VACV Venus inh: inconclusive; VACV mCherry inh: 13µM*; LASV entry inh: inconclusive; MARV entry inh: 21µM*

What do the screens show for `O=C(COc1ccccc1Cl)Nc1cc(NC(=O)COc2ccccc2Cl)cc(C(=O)O)c1`?
HCMV inh: 11; FMDV inh: 38%; VACV Venus inh: -9%; VACV mCherry inh: inactive; LASV entry inh: 8.9µM*; MARV entry inh: inconclusive

Results for O=C(COc1ccccc1C(=O)Nc1ccccc1)Nc1ccc2ccccc2c1 ?
VACV Venus inh: -20%; VACV mCherry inh: -7%
